In PubChem BioAssay (NCI) one finds growth data, which are given here for 40 compounds.

Several values for one entry are separate records, joined by “and”; a condition that tells them apart may be missing. Identical values can stand only once. The panel holds about 83,000 compounds, 20% with a hit somewhere; the sample as a whole holds those more often.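 Treatment: one concentration, 48 hours, 96-well format. Scoring: percent growth, with anything below 10 considered active.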 Activity calls are given as the source filed them.

For this assay, the system named is MDA-MB-468 breast. As to the kind of experiment: NCI-60 one-dose screen, 48 h (100 = growth as untreated, 0 = no growth, -100 = all killed). The following applies: 10 µM unless noted.
Consider `CCOC(=O)c1c(O)cc(-c2ccccc2)cc1-c1sc(N(C)Cc2ccccc2)nc1Cl`, for which the growth is 111% (inactive).

For the compound `CCc1nc(C(N)=O)c(Nc2ccc(N3CCC(N4CCN(C)CC4)CC3)c(OC)c2)nc1NC1CCOCC1`, the growth was 69.7% (inactive).

Consider `C=C1C(=O)O[C@H]2[C@H]1CC/C(COC(=O)NCCOCCOCC(=O)Nc1ccc(OC)c(C(N)=O)c1O)=C\CC[C@@]1(C)O[C@@H]21`, for which the growth was 17% (inactive).

As to `CC(C)(C)n1cc(-c2ccnc(NCCCNS(=O)(=O)c3cccc4ccccc34)c2)c(-c2cccc(F)c2)n1`, the growth is 52.5% (inactive).

As to `CC/C(=C(/c1ccc(Cl)cc1)c1ccc(OCCN2CCCC2)cc1)c1ccccc1`, the growth was 46.9% (inactive).

`O=C(c1ccccc1)C(Sc1ccccc1)c1ccccc1` (stereo not given): the growth was 88.7% (inactive).

For the compound `OC(CC(c1ccccc1)c1cccc2ccccc12)(c1ccccc1)c1ccccc1` (stereo not given), the growth was 86.3% (inactive) and 84.5% (inactive).

Regarding `CCNC(=O)Oc1ccc[nH]c1=O`, the growth is 86.9% (inactive).

In the case of `Nc1c(C(=O)NC2CCCCC2)sc2nc3c(cc12)C(=O)CCC3`, the growth was 86.1% (inactive).

Take `O=C(Cc1ccc(/C=C/C(=O)c2nccs2)cc1)Nc1ccccc1`: the growth is 91.7% (inactive).

Regarding `Clc1cccc(/C=N/Nc2nc(N/N=C/c3cccc(Cl)c3Cl)nc(N3CCCCC3)n2)c1Cl`, the growth is 92.8% (inactive).

In the case of `Clc1ccc(-c2n[nH]c3c2Cc2ccccc2-3)cc1Cl`, the growth was 75.3% (inactive).

Consider `COc1ccc(C2Nc3ccccc3-n3cccc32)cc1` (stereo not given), for which the growth is 108% (inactive).

`Cc1c(CC(=O)Nc2ccccc2)nnn1-c1ccccc1`: the growth was 117% (inactive).

Turning to `COc1ccc(CCCc2c3[n+](cc4c(OC)c(OC)ccc24)CCc2cc4c(cc2-3)OCO4)cc1`, the growth is 1.74% (active).

As for `NS(=O)(=O)c1ccc(CCn2c(-c3ccc(C(=O)O)cc3)nc(-c3ccccc3)c2-c2ccccc2)cc1`, the growth was 112% (inactive).

For the compound `COc1ccc(/C=N/Nc2c3ccccc3nc3ccccc23)cc1`, the growth is 73.7% (inactive).

As to `COc1cc(-c2ccc(NC(=O)NC3CC3)c(OC)c2)ccc1NC(=O)NC1CC1`, the growth is 88.8% (inactive).

In the case of `Cc1cccc2c(=O)c3c(sc12)c(NCCNCCO)nc1ccccc13`, the growth was -19.1% (active).

`CSC1=NC(=Nc2c(C)cccc2C)C2(CCC(C(C)(C)C)CC2)N1c1ccc(Cl)cc1` (stereo not given): the growth is 38.3% (inactive).

Consider `COc1ccc2nc3cc(Cl)ccc3c(N3CCN(c4nccc(NCc5ccccc5)n4)CC3)c2c1`, for which the growth was 15% (inactive).

For the compound `CC(=O)c1nc2ccccc2n1CCNC(N)=O`, the growth was 60.8% (inactive).

On to `Nc1nc(N)c2c(n1)NC(c1ccc(Cl)cc1)CC(c1ccc(Nc3nc(NCCO)nc(N4CCOCC4)n3)cc1)=N2` (stereo not given), for which the growth is 73.7% (inactive).

On to `O=[N+]([O-])c1ccc(N=Nc2c(Cl)cc(O)cc2Cl)cc1`, for which the growth is -11.7% (active).

With `COc1ccc(C2CC(c3ccc(OC)c(OC)c3)=NN2C(=O)c2cc(OC)c(OC)c(OC)c2)cc1` (stereo not given), the growth was -32.5% (active).

With `Nc1nc2ccc(CNc3ccc(C(=O)NC(CC(=O)O)C(=O)O)cc3)cc2c(=O)[nH]1` (stereo not given), the growth is 81.6% (inactive).

As for `CC/C=C\C/C=C\C[C@H](O)C/C=C1/C(=O)C=C[C@H]1C/C=C\CCC(=O)OC`, the growth was 28.3% [8.25 µM] (inactive).

Consider `O=S(=O)(NCCNc1nccc(-c2c(-c3ccc(F)c(O)c3)nc3occn23)n1)c1ccc(Cl)cc1`, for which the growth was 95.6% (inactive).

`COc1ccc(OC)c(-c2cn3nc(-c4c[nH]c5ccc(Br)cc45)sc3n2)c1`: the growth was 59.1% (inactive).

With `CC(=O)/C(Cc1ccccc1)=N/O`, the growth was 99.1% (inactive).

For `CC(C)Oc1ccc2cc(-c3nn(CC4CCNCC4)c4ncnc(N)c34)ccc2c1`, the growth is 84.8% (inactive) and -20% (active).

Regarding `CN(C)CCN1C(=O)c2c(c3c4ccccc4n4c3c3c2c2ccccc2n3C2CC(O)C(O)C4(C)O2)C1=O` (stereo not given), the growth is 12.8% (inactive).

Turning to `O=C(O)C(Cc1ccccc1)C(=O)O`, the growth is 82.4% (inactive).

`COc1cc(/C=C2\C(=O)N(CCCOc3cc(O)c4c(=O)cc(-c5ccccc5)oc4c3)c3ccccc32)cc(OC)c1O`: the growth was 89.4% (inactive).

As to `COc1ccc(Nn2c(SCC(=O)Nc3nc(-c4ccc(Cl)cc4)cs3)nc(C)c2C)cc1`, the growth is 26.2% (inactive).

`CC(C)(C)CC(C)(C)Nc1c(-c2c(O)c3ccccc3oc2=O)nc2sc3ccccc3n12`: the growth is 22.4% (inactive).

On to `C/C(=N\NC(=O)Cn1c(-c2ccc(S(C)(=O)=O)cc2)nc2ccccc21)c1ccc(Cl)cc1`, for which the growth is 98.3% (inactive).

Turning to `CO[C@H]1NC(=O)N(S(=O)(=O)c2ccc(Cl)cc2)[C@@H]1OC`, the growth is 110% (inactive).

As for `COc1ccc(-c2cn[nH]c2-c2cc(OC)c(OC)c(OC)c2)cc1OCc1ccccc1`, the growth was -5.94% (active).

Turning to `O=C(CNC(=O)OCc1ccccc1)NCC(=O)Oc1ccc([N+](=O)[O-])cc1`, the growth is 106% (inactive).
